Here are results for 15 molecules from PubChem BioAssay (NCATS).

Assay [1] can be described thus: Natriuretic polypeptide receptor (hNpr1) antagonism - Pilot counterscreen GloSensor control cell line (AID 1347045; calls by dose curve; further: series mostly up to about 38 µM). The procedure, abridged: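 HEK293 cells carrying the GloSensor cGMP sensor (GIP/pGS-40F) were loaded with 2% GloSensor reagent for 2 h, exposed to compounds for 30 min, and then stimulated with 50 uM sodium nitroprusside for 20 min at room temperature.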

For assay [2], the target named is Atrial natriuretic peptide receptor 1 (Homo sapiens) (UniProt P16066). Description: Natriuretic polypeptide receptor (hNpr1) antagonism - Pilot screen (AID 1347049; calls by dose curve;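 further: agonist-evoked cGMP luminescence read 20 min after hNppA addition; series mostly up to about 58 µM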). The essentials: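 Readout is cGMP-driven firefly luciferase luminescence in HEK293 cells carrying hNpr1 and a PDE5-domain GloSensor, read before and 20 min after 0.1 nM hNppA stimulation. Cells had 2% substrate reagent for 2 h and test compound for 30 min.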

For assay [3], the target named is Atrial natriuretic peptide receptor 2 (Homo sapiens) (UniProt P20594). Nature of the assay: Natriuretic polypeptide receptor (hNpr2) antagonism - Pilot subtype selectivity assay (AID 1347050; calls by dose curve). The procedure, abridged:
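Pilot selectivity screen against hNpr2: HEK293 cGMP-sensor cells are treated with LOPAC1280 compounds, then with hNppC peptide at 1 nM final. The cGMP-driven luminescence change over 20 min at room temperature is the read-out.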

A short description of assay [4]: NS1 protein of Zika virus - qHTS assay to identify small molecule inhibitors in human HEK 293 cells (AID 1347053). Further: series mostly up to about 46 µM; nearly all actives have a fitted effect of over 55% in size. The essentials:
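Inhibition of NS1 expression was scored in HEK 293 cells given compound 1 h ahead of MR766 virus (MOI = 0.5). Following 24 h at 37 C, two anti-NS1 antibodies generated a TR-FRET signal, scaled between uninfected and infected controls.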
A general note: Quantitative high-throughput screening tests each substance at several concentrations.

Assay [5] deals with T1, Tyrosine-protein phosphatase non-receptor type substrate 1 (Homo sapiens) + Leukocyte surface antigen CD47 (Homo sapiens) (UniProt P78324+Q08722). Nature of the assay: CD47-SIRPalpha protein protein interaction - LANCE assay qHTS validation (AID 1347057; active means well fitted curve in the direction sought with a large enough effect in the signal ratio, with a control signal flat, not every such curve was filed as active; the % refers to the signal ratio; further: series mostly up to about 38 µM). The essentials:
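First, His-tagged CD47 and Eu-labelled anti-His antibody met the compound for 30 min; next, site-specifically biotinylated SIRPalpha was added for 30 min; finally streptavidin-APC was added before reading the TR-FRET ratio.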
A general note: Time-resolved FRET reads energy transfer from a long-lived donor to a nearby acceptor.

Assay [6] deals with T1, Tyrosine-protein phosphatase non-receptor type substrate 1 (Homo sapiens) + Leukocyte surface antigen CD47 (Homo sapiens). Nature of the assay: CD47-SIRPalpha protein protein interaction - HTRF assay qHTS validation (AID 1347058; active means well fitted curve in the direction sought with a large enough effect in the signal ratio, not every such curve was filed as active; the % refers to the signal ratio;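 further: recombinant soluble extracellular CD47 with His tag and biotinylated SIRPalpha domains; series mostly up to about 38 µM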). The procedure, abridged:
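TR-FRET read (Ch1/Ch2 ratio) of soluble extracellular CD47 and Avi-biotinylated SIRPalpha domains in PBS pH 7.4 with 0.05% IGEPAL; 7-point compound titration. Sequential 30 min room-temperature steps; non-biotinylated SIRPalpha as control inhibitor.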

Assay [7] shares this target. Description: CD47-SIRPalpha protein protein interaction - Alpha assay qHTS validation (AID 1347059).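 Further: bead proximity luminescence from CD47 binding SIRPalpha after compound preincubation with SIRPalpha.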 The essentials:
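Binding is measured by AlphaScreen proximity: Ni-NTA acceptor beads capture His-CD47, streptavidin donor beads capture biotin-SIRPalpha. Each of three additions (SIRPalpha with compound, CD47, beads) incubates 30 min at room temperature protected from light.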

For assay [8], the target named is Parathyroid hormone/parathyroid hormone-related peptide receptor (Homo sapiens) (UniProt Q03431). Description: qHTS for PTHR1 Agonists: Optimization Screen against the NCGC LOPAC library (AID 1347079).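 Further: GloSensor cAMP luminescence in HEK-293 GP2 cells expressing human PTHR1 with IBMX.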 The procedure, abridged: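 Compounds were tested across a qHTS titration. PTHR1-expressing GP2 cells report cAMP rises via GloSensor luminescence after 1 hr compound exposure at 37C with IBMX present.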

Assay [9] can be described thus: qHTS for Inhibitors of the Functional Ribonucleoprotein Complex (vRNP) of Lassa (LASV) Arenavirus: LASV Primary Screen - GLuc reporter signal (AID 1347082; calls by dose curve; tested in HEK293 reporter line; further: series mostly up to about 57 µM; nearly all actives have a fitted effect of over 60% in size).
Assay [10] is described as follows: qHTS for Inhibitors of the Functional Ribonucleoprotein Complex (vRNP) of Lassa (LASV) Arenavirus: Viability assay - alamar blue signal for LASV Primary Screen (AID 1347083; calls by dose curve; tested in HEK293 reporter line; further: series mostly up to about 57 µM; nearly all actives have a fitted effect of over 80% in size).
Assay [11] in a line: qHTS for Inhibitors of the Functional Ribonucleoprotein Complex (vRNP) of Lymphocytic Choriomeningitis Arenaviruses (LCMV): Viability assay - alamar blue signal for LCMV Primary Screen (AID 1347085; calls by dose curve; tested in HEK293 reporter line; further: series mostly up to about 57 µM; nearly all actives have a fitted effect of over 80% in size).
Assay [12] concerns the target Nucleoprotein (Lymphocytic choriomeningitis virus (strain Armstrong)) (UniProt P09992). Description: qHTS for Inhibitors of the Functional Ribonucleoprotein Complex (vRNP) of Lymphocytic Choriomeningitis Arenaviruses (LCMV): LCMV Primary Screen - GLuc reporter signal (AID 1347086; calls by dose curve; further: series mostly up to about 57 µM; nearly all actives have a fitted effect of over 70% in size).
The nature of assay [13]: P-glycoprotein substrates identified in KB-8-5-11 adenocarcinoma cell line, qHTS therapeutic library screen (AID 1346987). Further: nearly all actives have a fitted effect of over 65% in size. Further: potency means the concentration at half of the fitted maximal effect. The procedure, abridged: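 KB-8-5-11: colchicine-selected sub-line of KB-3-1 over-expressing P-gp; assay medium lacked colchicine. 72 h drug exposure at 37 degree C, CellTiter-Glo.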
A short description of assay [14]: qHTS of pediatric cancer cell lines to identify multiple opportunities for drug repurposing: Primary screen for TC32 cells (AID 1347089). Further: nearly all actives have a fitted effect of over 60% in size. The procedure, abridged:
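qHTS, TC32, 48 h drug treatment, CellTiter-Glo luminescence as a proxy for metabolically active cells; primary top concentration 46 µM (MIPE 11-pt, NPC 8-pt); confirmatory 11-pt.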

The nature of assay [15]: qHTS of pediatric cancer cell lines to identify multiple opportunities for drug repurposing: Primary screen for DAOY cells (AID 1347090). Further: series mostly up to about 46 µM; nearly all actives have a fitted effect of over 55% in size. The procedure, abridged:
(§1)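 Cell viability, CellTiter-Glo luminescence; 500-1,000 cells/well, 8- or 11-point titration, 48 h compound exposure at 37 degrees C, 5% CO2. Controls: DMSO neutral, bortezomib 2.3 µM final as positive.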

A short description of assay [16]: qHTS of pediatric cancer cell lines to identify multiple opportunities for drug repurposing: Primary screen for SJ-GBM2 cells (AID 1347091). The essentials: as §1
Assay [17] in a line: qHTS of pediatric cancer cell lines to identify multiple opportunities for drug repurposing: Primary screen for A673 cells (AID 1347092). Further: nearly all actives have a fitted effect of over 45% in size. The procedure, abridged:
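Luminescence from CellTiter-Glo, taken after 15 min at room temperature, served as the proxy for metabolically active cells following 48 h treatment. Both potency and efficacy were taken from curves fitted to the titration data.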

Assay [18] can be described thus: qHTS of pediatric cancer cell lines to identify multiple opportunities for drug repurposing: Primary screen for SK-N-MC cells (AID 1347093). Further: series mostly up to about 46 µM. The essentials:
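Metabolically active cells were quantified by ATP-dependent luminescence (CellTiter-Glo, 15 min at room temperature) following 48 h treatment. Cells had been plated at 500-1,000 per well and settled for 5 h beforehand.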

Results filed as inconclusive are left out. Calls of active or inactive are those of the source. Unless noted, the call rests on the fitted dose curve; in most records, active means well fitted curve in the direction sought with a large enough effect; inconclusive means small, poorly fitted or top-dose-only effect, or another doubt; inactive means no such curve, though single readings can be large; an effect the other way counts as inactive or inconclusive.

Atrial natriuretic peptide receptor 1 (Homo sapiens), sequence (P16066 whole entry, looked up): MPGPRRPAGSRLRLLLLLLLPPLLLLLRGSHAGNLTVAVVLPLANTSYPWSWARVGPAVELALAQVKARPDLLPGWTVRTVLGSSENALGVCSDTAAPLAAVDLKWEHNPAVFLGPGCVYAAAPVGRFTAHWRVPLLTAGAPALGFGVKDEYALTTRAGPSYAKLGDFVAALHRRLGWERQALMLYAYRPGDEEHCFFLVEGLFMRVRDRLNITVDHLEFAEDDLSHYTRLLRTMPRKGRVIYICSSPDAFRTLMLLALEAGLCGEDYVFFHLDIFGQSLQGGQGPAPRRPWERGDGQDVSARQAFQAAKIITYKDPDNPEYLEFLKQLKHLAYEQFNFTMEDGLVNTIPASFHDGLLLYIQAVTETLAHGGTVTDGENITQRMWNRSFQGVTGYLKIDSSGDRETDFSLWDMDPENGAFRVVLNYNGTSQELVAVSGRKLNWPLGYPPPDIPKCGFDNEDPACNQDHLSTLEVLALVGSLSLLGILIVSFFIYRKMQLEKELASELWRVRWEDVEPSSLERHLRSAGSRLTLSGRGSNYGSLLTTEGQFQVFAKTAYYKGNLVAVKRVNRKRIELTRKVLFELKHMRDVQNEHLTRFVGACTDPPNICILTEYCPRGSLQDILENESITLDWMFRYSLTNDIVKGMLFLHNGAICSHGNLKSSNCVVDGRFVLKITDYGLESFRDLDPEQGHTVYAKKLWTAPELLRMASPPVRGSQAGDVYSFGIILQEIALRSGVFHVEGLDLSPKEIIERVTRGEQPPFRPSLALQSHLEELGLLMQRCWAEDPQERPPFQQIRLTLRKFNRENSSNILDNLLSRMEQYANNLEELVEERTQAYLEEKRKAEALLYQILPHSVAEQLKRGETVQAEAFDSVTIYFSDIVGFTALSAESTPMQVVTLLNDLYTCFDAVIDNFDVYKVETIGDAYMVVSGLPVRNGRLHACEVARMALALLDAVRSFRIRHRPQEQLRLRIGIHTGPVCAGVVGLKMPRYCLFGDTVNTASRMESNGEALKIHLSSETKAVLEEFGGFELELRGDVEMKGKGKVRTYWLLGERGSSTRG
T1 sequence (P78324 whole entry, looked up): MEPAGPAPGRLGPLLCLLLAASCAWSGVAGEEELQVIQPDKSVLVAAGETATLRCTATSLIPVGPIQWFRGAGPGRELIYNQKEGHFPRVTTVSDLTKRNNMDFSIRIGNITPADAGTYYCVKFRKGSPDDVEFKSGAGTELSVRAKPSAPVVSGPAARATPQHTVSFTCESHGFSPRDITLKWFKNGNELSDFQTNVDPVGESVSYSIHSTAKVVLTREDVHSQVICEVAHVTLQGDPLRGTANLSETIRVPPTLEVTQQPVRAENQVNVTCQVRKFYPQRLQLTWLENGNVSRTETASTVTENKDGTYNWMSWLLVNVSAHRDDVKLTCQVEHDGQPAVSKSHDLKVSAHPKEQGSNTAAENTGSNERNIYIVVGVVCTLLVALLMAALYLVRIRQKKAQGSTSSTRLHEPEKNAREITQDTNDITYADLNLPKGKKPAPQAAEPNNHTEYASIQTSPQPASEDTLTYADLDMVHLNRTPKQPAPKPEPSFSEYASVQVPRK
T1 sequence (Q08722 whole entry, looked up): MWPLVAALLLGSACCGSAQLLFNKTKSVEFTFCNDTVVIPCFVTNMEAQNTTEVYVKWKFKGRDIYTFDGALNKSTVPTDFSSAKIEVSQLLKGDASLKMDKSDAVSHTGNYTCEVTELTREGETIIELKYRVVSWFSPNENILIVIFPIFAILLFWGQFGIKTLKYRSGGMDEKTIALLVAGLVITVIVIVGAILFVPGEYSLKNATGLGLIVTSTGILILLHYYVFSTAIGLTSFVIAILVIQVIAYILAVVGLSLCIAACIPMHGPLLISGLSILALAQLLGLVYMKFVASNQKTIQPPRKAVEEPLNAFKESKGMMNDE
Parathyroid hormone/parathyroid hormone-related peptide receptor (Homo sapiens), sequence (Q03431 whole entry, looked up): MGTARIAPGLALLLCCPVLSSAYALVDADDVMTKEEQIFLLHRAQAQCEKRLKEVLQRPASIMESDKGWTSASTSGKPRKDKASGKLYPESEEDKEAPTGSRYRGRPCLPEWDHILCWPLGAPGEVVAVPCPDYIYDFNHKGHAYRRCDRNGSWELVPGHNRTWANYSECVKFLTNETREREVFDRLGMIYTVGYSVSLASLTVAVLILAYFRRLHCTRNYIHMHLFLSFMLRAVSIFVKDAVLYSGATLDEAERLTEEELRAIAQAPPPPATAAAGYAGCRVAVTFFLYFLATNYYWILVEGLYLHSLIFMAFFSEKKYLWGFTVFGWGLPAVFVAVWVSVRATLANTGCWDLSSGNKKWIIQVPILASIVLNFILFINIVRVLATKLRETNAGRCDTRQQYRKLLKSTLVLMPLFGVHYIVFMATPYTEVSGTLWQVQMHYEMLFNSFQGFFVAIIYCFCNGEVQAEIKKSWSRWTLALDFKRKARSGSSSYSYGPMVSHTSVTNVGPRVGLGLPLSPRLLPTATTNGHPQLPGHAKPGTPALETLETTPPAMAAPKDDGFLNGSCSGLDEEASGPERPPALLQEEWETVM
Nucleoprotein (Lymphocytic choriomeningitis virus (strain Armstrong)), sequence (P09992 whole entry, looked up): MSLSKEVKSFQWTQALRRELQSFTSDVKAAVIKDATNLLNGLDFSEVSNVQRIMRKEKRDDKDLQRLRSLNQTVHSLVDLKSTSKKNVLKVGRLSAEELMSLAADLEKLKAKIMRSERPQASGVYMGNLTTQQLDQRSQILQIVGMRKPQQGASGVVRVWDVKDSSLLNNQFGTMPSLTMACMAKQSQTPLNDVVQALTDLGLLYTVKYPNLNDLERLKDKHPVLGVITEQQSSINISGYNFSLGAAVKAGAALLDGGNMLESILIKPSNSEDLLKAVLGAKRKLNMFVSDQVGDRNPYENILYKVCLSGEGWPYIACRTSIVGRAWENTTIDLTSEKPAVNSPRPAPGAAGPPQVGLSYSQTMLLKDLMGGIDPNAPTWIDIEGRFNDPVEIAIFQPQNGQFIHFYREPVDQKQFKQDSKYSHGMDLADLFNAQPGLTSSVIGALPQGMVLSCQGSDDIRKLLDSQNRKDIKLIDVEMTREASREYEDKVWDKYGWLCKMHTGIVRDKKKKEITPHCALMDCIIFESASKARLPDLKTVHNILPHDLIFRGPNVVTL
Atrial natriuretic peptide receptor 2 (Homo sapiens), sequence (P20594 whole entry, looked up): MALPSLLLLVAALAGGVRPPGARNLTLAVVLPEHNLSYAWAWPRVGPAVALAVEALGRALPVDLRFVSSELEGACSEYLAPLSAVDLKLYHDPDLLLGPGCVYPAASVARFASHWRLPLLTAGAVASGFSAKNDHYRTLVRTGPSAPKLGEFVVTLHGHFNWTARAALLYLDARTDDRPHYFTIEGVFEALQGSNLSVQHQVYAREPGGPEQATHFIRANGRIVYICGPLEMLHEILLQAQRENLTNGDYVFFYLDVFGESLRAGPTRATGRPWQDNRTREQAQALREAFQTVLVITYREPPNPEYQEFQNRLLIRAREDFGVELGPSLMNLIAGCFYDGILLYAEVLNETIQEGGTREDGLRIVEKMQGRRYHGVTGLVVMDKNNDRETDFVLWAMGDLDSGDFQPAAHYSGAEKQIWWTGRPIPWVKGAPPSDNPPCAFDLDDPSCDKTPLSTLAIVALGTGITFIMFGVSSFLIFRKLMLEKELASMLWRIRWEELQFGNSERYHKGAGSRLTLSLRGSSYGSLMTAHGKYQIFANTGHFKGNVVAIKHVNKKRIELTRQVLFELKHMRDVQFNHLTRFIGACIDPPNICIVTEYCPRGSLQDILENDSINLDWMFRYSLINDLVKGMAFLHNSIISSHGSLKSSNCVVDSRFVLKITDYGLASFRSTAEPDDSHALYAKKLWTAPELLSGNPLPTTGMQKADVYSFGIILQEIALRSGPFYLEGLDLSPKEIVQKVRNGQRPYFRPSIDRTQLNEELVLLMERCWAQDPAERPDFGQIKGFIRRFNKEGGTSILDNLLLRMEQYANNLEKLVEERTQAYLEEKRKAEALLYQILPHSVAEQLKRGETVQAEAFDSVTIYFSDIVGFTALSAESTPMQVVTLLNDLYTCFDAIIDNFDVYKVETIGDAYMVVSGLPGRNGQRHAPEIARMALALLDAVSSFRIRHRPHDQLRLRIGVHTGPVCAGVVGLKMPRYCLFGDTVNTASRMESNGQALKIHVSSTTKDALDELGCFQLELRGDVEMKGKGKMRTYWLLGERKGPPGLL

On to `CC(=O)NBr`, for which the Potency result in assay [1], in assay [2], in assay [3], in [5], in assay [7] and in assay [8] was “inactive” each time. Also, the Potency entry in assay [9], in [10], in [11] and in [12] was “inactive” throughout. In addition, the outcome in [4] and in [6] was inactive.
Turning to `OCc1cnc[nH]1`, the Potency result in [1], in [2], in assay [3], in assay [5], in assay [7] and in [8] was “inactive” in each case. Further, the Potency result in assay [9], in assay [10], in [11] and in assay [12] was “inactive” in each case. Besides, the call in assay [4] and in [6] was inactive.
`OCCCCC#Cc1cncc(OC[C@@H]2CCN2)c1`: the Potency result in [13] is “inactive”.
As to `OC1CCCCC1N1CCC(c2ccccc2)CC1` (stereo not given), the Potency result in assay [1], in [2], in [3], in assay [5], in assay [7] and in [8] was “inactive” throughout. In addition, the Potency result in assay [9], in [10], in assay [11] and in assay [12] was “inactive” each time. The molecule was classed as inactive in assay [4] and in [6].
In the case of `C/C=C(\C)C(=O)OC1CC2C(C)(C)OC(=O)CC(OC(C)=O)C2(C)C2CC(OC(=O)C(C)C)C3(C)C(c4ccoc4)CC4OC43C12C` (stereo not given), in assay [13], the Potency entry is “inactive”.
Turning to `CC(C)(C)c1o[nH]c(=O)c1CC(N)C(=O)O` (stereo not given), the Potency result in assay [1], in [2], in assay [3], in [5], in assay [7] and in assay [8] was “inactive” in each case. Besides, the Potency result in assay [9] and in assay [10] was “inactive” in each case. The outcome in assay [4] and in assay [6] was inactive.
Take `CCCSP(=O)(OCC)SCCC`: the Potency entry in assay [13], in assay [10], in assay [11], in [15], in assay [17] and in assay [18] was “inactive” each time. The outcome in assay [4], in [14] and in assay [16] was inactive.
On to `CC(N)Cc1c[nH]c2ccc(OCc3cccs3)cc12` (stereo not given), for which the Potency entry in [1], in assay [2], in assay [3], in [5], in assay [7] and in assay [8] was “inactive” each time. For the same molecule, the Potency result in assay [9], in assay [10], in assay [11] and in assay [12] was “inactive” throughout. Further, the call in assay [4] and in [6] was inactive.
Consider `CCCC[N+]1(C)C2CC(OC(=O)[C@H](CO)c3ccccc3)CC1C1OC12` (stereo not given in full), for which the Potency entry in assay [1], in [2], in assay [3], in assay [5], in [7] and in [8] was “inactive” throughout. For the same molecule, the Potency result in assay [9], in assay [10], in assay [11] and in assay [12] was “inactive” throughout. Further, the result in [4] and in assay [6] was inactive.
As to `CN1CCC[C@@H]1Cc1c[nH]c2ccc(Nc3ncccc3[N+](=O)[O-])cc12`, in [13], the Potency result was “inactive”. For the same molecule, the molecule was called inactive in assay [4].
With `CC(C)=C1CC[C@]23CO[C@H](C2)[C@@](O)(C(=O)O)CCC13` (stereo not given in full), the Potency entry in assay [13] is “inactive”.
Take `COc1ccc2[nH]cc(CCN)c2c1`: the Potency entry in [1], in [2], in [3], in assay [5], in [7] and in assay [8] was “inactive” each time. Also, the Potency result in assay [9], in assay [10], in [11] and in assay [12] was “inactive” throughout. The outcome in [4] and in assay [6] was inactive.
For the molecule `N#CC(OC1OC(COC2OC(CO)C(O)C(O)C2O)C(O)C(O)C1O)c1ccccc1` (stereo not given), in assay [13], the Potency result was “inactive”.
Still for that read-out and setting: in the case of `COC1CC(O[C@H]2CC[C@]3(C=O)C4CC[C@]5(C)[C@@H](C6=CC(=O)OC6)CC[C@]5(O)[C@@H]4CC[C@]3(O)C2)OC(C)C1O[C@@H]1O[C@H](CO)[C@@H](O)[C@H](O)[C@H]1O` (stereo not given in full) it was 153 nM (active).
As for `CC(C)NP(=O)(NC(C)C)OP(=O)(NC(C)C)NC(C)C`, the Potency entry in assay [1], in assay [2], in [3], in assay [5], in assay [7] and in assay [8] was “inactive” throughout. The Potency entry in assay [9], in assay [10], in assay [11] and in assay [12] was “inactive” in each case. In addition, the molecule was classed as inactive in [4] and in assay [6].
